Assay outcomes deposited in PubChem BioAssay by National Center for Advancing Translational Sciences (NCATS).
Sampled rows, rich in hits. Any-hit rate of the full collection: about 3.4%.
Luciferase inh = qHTS Assay for Inhibitors of Firefly Luciferase. Luciferin 4-monooxygenase (Photinus pyralis), P08659. hit rate 2.2% among 72,000. purified firefly luciferase, luminescence, 8 min. AID 411, 2009. Potency, µM (series often up to 57.1 µM), without a hit: at the highest dose activity change, negative = inhibition, usual class: inhibitors; active means well fitted inhibition curve with a large enough effect; inconclusive means small, poorly fitted or top-dose-only effect; further: on the % scale 0 is the no-effect control and ±100 the full control effect; nearly all actives have a fitted effect of over 40% in size
Target sequence (P08659 whole entry, looked up): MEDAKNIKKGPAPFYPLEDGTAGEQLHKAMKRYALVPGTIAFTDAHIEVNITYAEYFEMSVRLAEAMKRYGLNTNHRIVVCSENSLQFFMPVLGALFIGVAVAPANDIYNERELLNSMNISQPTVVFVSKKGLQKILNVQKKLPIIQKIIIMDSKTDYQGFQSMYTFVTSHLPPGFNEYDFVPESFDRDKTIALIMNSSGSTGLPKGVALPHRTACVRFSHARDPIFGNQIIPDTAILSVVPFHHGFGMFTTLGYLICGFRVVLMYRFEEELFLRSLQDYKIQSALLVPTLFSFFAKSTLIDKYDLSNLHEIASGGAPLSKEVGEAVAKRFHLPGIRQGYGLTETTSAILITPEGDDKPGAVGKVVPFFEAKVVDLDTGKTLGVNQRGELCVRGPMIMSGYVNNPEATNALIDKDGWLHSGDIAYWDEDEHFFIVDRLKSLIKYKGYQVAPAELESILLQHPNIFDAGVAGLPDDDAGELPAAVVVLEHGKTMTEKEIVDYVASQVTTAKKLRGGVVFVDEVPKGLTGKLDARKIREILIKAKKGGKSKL
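Here, luciferase activity is measured as luminescence following an 8 min room-temperature reaction at 10 uM ATP, pH 7.2. Every library sample is titrated.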
GBA activity = Glucocerebrosidase; Lysosomal acid glucosylceramidase (Homo sapiens), P04062; purified enzyme, resorufin glucoside fluorescence (screen aimed at inhibitors), 20 min; Potency, µM; hit rate 1.1% among 48,000; AID 360, 2006; in the data active means potency below about 15 µM; inconclusive means mostly about 16 µM to 33 µM;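 further: the screen sought inhibitors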
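Compounds titrated against 0.2 nM normal enzyme, 30 uM resorufin beta-D-glucopyranoside substrate, citrate/phosphate buffer with taurocholate and tween-20, pH 5.9. Reaction ran 20 min at room temperature; fluorescence (Ex 548/Em 600) gave AC50.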
PK Bst = Pyruvate Kinase. Potency, µM. purified pyruvate kinase, luminescence ATP production; ribose 5-phosphate activator present at AC10. hit rate 1.2% among 51,000. AID 361, 2006; in the data active means potency below about 11 µM; inconclusive means mostly about 12 µM to 25 µM;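 the screen sought inhibitors and activators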;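 further: scaled between full activation by ribose 5 phosphate and full inhibition by luteolin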
* = called active by the depositor; i = inactive; ? = inconclusive; nt = no result shown; [ ] = remark or other dose. Potency means the concentration at half of the fitted maximal effect.

SMILES | Luciferase inh | GBA activity | PK Bst
O=C(COc1ccc2ccc(=O)oc2c1)Nc1ccc2c(c1)OCCO2 | 12.6µM* | >76.9 | nt
O=C(c1cccc(F)c1)N1CCC2(CCCN(Cc3cc(C(F)(F)F)cc(C(F)(F)F)c3)C2)CC1 | 1.1%[11.4 µM] | nt | nt
O=C(NCc1ccc2c(c1)OCO2)c1c(F)c(F)c(F)c(F)c1F | 2.7% | >76.9 | 7.72*
COc1ccc(-c2nc(-c3ccncc3)no2)cc1OC | ? | >76.9 | i
O=S(=O)(O)c1ccc(N=Nc2ccc3c(S(=O)(=O)O)cccc3c2O)c2ccccc12 | -16.1%[11.4 µM] | nt | nt
Cc1cccc(CNc2ncnc3[nH]ncc23)c1 | 1.1%[11.4 µM] | nt | nt
O=[N+]([O-])c1ccc2c(c1)c(S(=O)(=O)O)cc1nonc12 | -0.4%[11.4 µM] | nt | nt
CN1CCN(C(=O)c2cccc(COc3cc(Cl)ccc3Cl)c2)CC1 | -4.6% | nt | >57
COc1cc2c(C#N)c(N3CCOCC3)nc(N)c2c(N)n1 | ? | >76.9 | nt
COc1ccc(-c2nc3cnc(N4CCNCC4)nc3n(C3CC3)c2=O)cc1 | -1.2%[11.4 µM] | nt | nt
Nc1nc(CN2CCN(c3ccccn3)CC2)nc(Nc2ccc(Cl)cc2)n1 | 1.0% | i | >11.4
CCOC(=O)CCN1C(=O)[C@H]2[C@H]3[C@H](O)[C@H](O)C/C(=N/OCC(C)C)[C@H]3CC[C@@H]2C1=O | 1.7%[11.4 µM] | nt | nt
Cc1ccc(NC(=O)Nc2ccc3c(c2)N(C)C(=O)CS3)nc1 | -1.9% | >76.9 | nt
CCOC(=O)CC(=O)CSc1nc(-c2cccnc2)ccc1C#N | -6.9% | nt | i
CCOC(=O)CSc1nc(-c2ccncc2)ccc1C#N | 7.94µM* | nt | i
CCNC(=O)[C@@H]1O[C@@H](n2cnc3c(N)nc(NCCc4ccc(CCC(=O)O)cc4)nc32)[C@H](O)[C@@H]1O | -7.6% | nt | nt
CC(C)(C)n1ncc2c(=O)n(Cc3c(F)cccc3Cl)cnc21 | -23.0% | >76.9 | 9.95*
NC(=O)c1ccsc1NC(=O)C1CCCN1S(=O)(=O)c1ccc(Cl)cc1 (stereo not drawn) | -2.3% | >76.9 | i
Cc1cc(N2CCN(C(=O)c3ccco3)CC2)n2ncc(-c3ccccc3)c2n1 | -21.5% | i | >57
CCN1CCC(O)([C@H](C(=O)O)c2ccccc2)CC1 | -3.2%[11.4 µM] | nt | nt
CCCN1C[C@@H](CSC)C[C@H]2c3cccc4[nH]cc(c34)C[C@@H]21 | 3.0% | nt | nt
COCC(=O)N1CCC[C@@]2(CCN(Cc3ccccc3)C2)C1 | -0.7%[11.4 µM] | nt | nt
Cc1ccc(-n2c(C)cc(C(=O)COC(=O)c3c(C)noc3C)c2C)cc1 | 25.1µM* | >76.9 | i
O=C(COc1ccccc1)Nc1ccc(-c2nnc(-c3ccco3)o2)cc1 | 0.4%[25.5 µM] | nt | >25.6
CO[C@H]1COC(=O)[C@@H](C)COC(=O)[C@@H](COCc2ccccc2)NC(=O)C/C=C\[C@H]1C | 1.0%[11.4 µM] | nt | nt
SMILES | Luciferase inh | GBA activity | PK Bst
CN1CCN(CC(=O)Nc2nc(-c3ccccc3)cs2)CC1 | -2.2%[25.5 µM] | nt | >25.6
CCOC(=O)C1CCCN(C(=O)CCC(=O)Nc2ccc3nc(N4CCOCC4)cc(C)c3c2)C1 (stereo not drawn) | ? | 2.59* | >57
COc1cc(OC)cc(-c2nc(-c3ccccc3OC)no2)c1 | -7.5% | ? | >57
COc1ccc(N2CCCn3c2nc2c3c(=O)n(CCc3ccccc3)c(=O)n2C)cc1 | 0.4% | 12* | >57
Cc1ccc(CNc2ccc(O)cc2)cc1 | nt | i | >57
CCOc1ccc(C(=O)Nc2c(C(N)=O)oc3ccccc23)cc1 | ? | i | 4*
CN1C(=O)NC(c2ccccc2)C2=C1CN(c1cccc(C(F)(F)F)c1)C2=O (stereo not drawn) | 1.7% | nt | >57
O=C(O)c1ccc(COc2ccccc2Cl)cc1 | -2.9% | >76.9 | >57
O=C(Nc1cccc(F)c1)N1CC[C@@]2(CCCN(C(=O)c3cnccn3)C2)C1 | -0.9%[11.4 µM] | nt | nt
c1ccc(-c2noc(-c3ccc4ccccc4c3)n2)cc1 | 1.26µM* | i | 3.66*
O=C(O)CN(CCN(CC(=O)O)CC(=O)O)CC(=O)O.[Cu] | -0.1%[11.4 µM] | nt | nt
O=C(NCc1cccs1)O[C@H]1C[C@H]2CC[C@@H]1C2 | -0.1%[11.4 µM] | nt | nt
C/C(CCC(=O)OC[C@@H]1O[C@H](C#Cc2ccccc2)C=C[C@@H]1Oc1ccc(C)cc1)=N/OC[C@@H](O)[C@H]1O[C@H]2OC(C)(C)O[C@H]2[C@@H]1O | 2.0%[11.4 µM] | nt | nt
CCNc1ncc2nc(-c3ccc(F)cc3)c(=O)n(Cc3ccc(F)cc3)c2n1 | 0.3%[11.4 µM] | nt | nt
COc1ccc(-c2ccc(-c3noc(-c4ccccc4C)n3)c(OC)n2)cc1 | 0.5% | 11.1* | nt
COc1ccc(-c2cc(C(F)(F)F)nc(N3CCCCCC3)n2)cc1 | 2.7% | >76.9 | >57
Cc1cc(N2CCOCC2)nc2ccc(NC(=O)C3CCC(C)CC3)cc12 (stereo not drawn) | -1.8% | 0.0606* | >57
COc1ccc(C(=O)Nc2cccc(OC)c2)cc1 | 7.94µM* | nt | nt
CCOC(=O)c1sc(Nc2nc3c(OC)cccc3s2)nc1C | 15.8µM* | i | nt
CN(C)Cc1cc(C(C)(C)C)ccc1-c1ccc(C(C)(C)C)cc1CN(C)C | -0.3%[11.4 µM] | nt | nt
COc1ccc(N2CCN(C(=O)c3ccc(C)c(Cl)c3)CC2)cc1 | 1.0% | >76.9 | 6.38*
Nc1ccc(N=Nc2ccc(-c3ccc(O)cc3)cc2)c2ccc(S(=O)(=O)O)cc12 | 3.16µM* | nt | nt
COc1ccc(-c2cnnc(CCCn3ccnc3-c3ccccc3)n2)cc1 | 4.3%[11.4 µM] | nt | nt
CC[C@@H]1[C@H]2CCCCN3[C@@H]2[C@@H](C[C@H]3[C@@H]2C[C@H](C)C(=O)O2)[C@@H]2[C@H]1OC(=O)[C@H]2C | -0.5%[11.4 µM] | nt | nt
N#Cc1ccc(CN2CC[C@@]3(CCCN(C(=O)c4ccncc4)C3)C2)cc1 | 1.3%[11.4 µM] | nt | nt
